Measurements taken from PubChem BioAssay.
Active and inactive are the calls of the source.

Tests used:
[1] = E. coli DRC41 culture turbidity changes, primary screen, E. coli filamentation inducer project, strain DRC41, OD650, 48 h (AID 1152);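 note: E. coli MC1000 strain DRC41 lacking acrAB efflux pump and sulA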; details: E. coli DRC41 (acrAB sulA), higher = more signal, called active from +8 up or from −8 down
[2] = small-molecule binders of probe aLefty1, primary screen, biochemical, small-molecule microarray, 635/667 nm fluorescence (AID 1153); details: higher = more signal;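 note: score merges spot fluorescence with signal-to-noise ratio from the scanned slide images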
[3] = PSAC antagonists in infected red cells, primary screen, cell-based, P. falciparum Indochina, OD700, 1 h (AID 1154); details: P. falciparum Indochina infected RBC osmotic lysis, higher = more signal, called active from +8 up or from −8 down
[4] = PSAC antagonists in infected red cells, primary screen, cell-based, P. falciparum Indochina, OD700, 2 h (AID 1155);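 note: lysis reports solute entry through the parasite surface anion channel PSAC; channel blockers reduce lysis of infected cells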; details: P. falciparum Indochina infected erythrocytes, osmotic lysis OD700; higher = more signal, called active from +8 up or from −8 down
[5] = osmotic lysis modulators in infected erythrocytes, primary screen, PSAC antagonist project, cell-based, P. falciparum Indochina, OD700, 3 h (AID 1156); details: higher = more signal, called active from +8 up or from −8 down
[6] = PSAC antagonists in infected red cells, primary screen, cell-based, P. falciparum Indochina, OD700, 18 h (AID 1157); details: P. falciparum Indochina infected erythrocytes, osmotic lysis OD700, 18 h; higher = more signal, called active from +8 up or from −8 down
[7] = modulators of S6 phosphorylation in cells, primary screen, cell-based, A549, cytoblot, luminescence, serum-stimulated (AID 1158); details: A549 phospho-S6 cytoblot, 5 h, higher = more signal;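 note: serum-stimulated A549 lung adenocarcinoma cells; signal is phosphorylated S6 detected by cytoblot immunostaining with HRP secondary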
[8] = target: NADPH oxidase 2 (Homo sapiens) (UniProt P04839); assay: NOX2-dependent H2O2 signal modulators, primary screen, NOX inhibitor project, cell-based, HEK293-NOX2, PMA-stimulated, Amplex Red fluorescence (AID 1159); details: 45 min, higher = more signal, called active from +8 up or from −8 down; note: test concentration not given here
[9] = target: NADPH oxidase 4 (Homo sapiens) (UniProt Q9NPH5); assay: NOX4-dependent H2O2 signal modulators, primary screen, NOX inhibitor project, cell-based, HEK293-NOX4, tetracycline-induced, Amplex Red fluorescence (AID 1160); details: 45 min, higher = more signal, called active from +8 up or from −8 down
[10] = target: NADPH oxidase 5 (Homo sapiens) (UniProt Q96PH1); assay: NOX5-dependent H2O2 signal modulators, primary screen, NOX inhibitor project, cell-based, HEK293-NOX5, Amplex Red fluorescence (AID 1161); details: HEK293-NOX5, ionomycin, 45 min, higher = more signal
[11] = A549 cell viability effects, profiling panel, calcein-AM fluorescence, 48 h, basal (AID 1162); details: higher = more signal; note: test concentration not given here
[12] = adipocyte viability effects, profiling panel, cell-based, 3T3-L1 adipocytes, calcein-AM fluorescence, 48 h, basal (AID 1163); details: 3T3-L1 adipocytes viability, higher = more signal; note: test concentration not given here
[13] = HepG2 cell viability effects, profiling panel, calcein-AM fluorescence, 48 h, basal (AID 1164); details: higher = more signal; note: test concentration not given here
[14] = MM1S cell viability effects, profiling panel, calcein-AM fluorescence, 48 h, basal (AID 1165); details: higher = more signal;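 note: viability of MM1S multiple myeloma cells under basal unstimulated conditions; test concentration not given here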
[15] = basal RPMI8226 viability, no added stimulus, profiling panel, cell-based, calcein-AM fluorescence, 48 h, PK04 Diversity Set (AID 1166); details: RPMI8226 myeloma viability, higher = more signal;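 note: cells grown under basal conditions without added stimulus; test concentration not given here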
[16] = basal HepG2 mitochondrial membrane potential changes, profiling panel, cell-based, JC-1 fluorescence, 24 h, 100 nL compound (AID 1167); details: higher = more signal; note: test concentration not given here
[17] = basal 3T3-L1 adipocyte mitochondrial potential changes, profiling panel, cell-based, JC-1 fluorescence, 3T3-L1 adipocytes, 24 h, 100 nL compound (AID 1168); details: JC-1 mitochondrial fluorescence, higher = more signal, called active from +8 up or from −8 down; note: test concentration not given here
[18] = basal RPMI8226 mitochondrial membrane potential changes, profiling panel, cell-based, JC-1 fluorescence, 24 h, 100 nL compound (AID 1169); details: RPMI8226 myeloma, JC-1 mitochondrial potential fluorescence, higher = more signal; note: test concentration not given here
[19] = basal MM1S mitochondrial membrane potential changes, profiling panel, cell-based, JC-1 fluorescence, 24 h, 100 nL compound (AID 1170); details: higher = more signal; note: test concentration not given here
[20] = A549 lung cancer cell viability effects, profiling panel, resazurin fluorescence, 24 h, PK04 Diversity Set (AID 1171); details: higher = more signal, called active from +8 up or from −8 down; note: test concentration not given here

Sequence of NADPH oxidase 2 (Homo sapiens) (P04839 whole entry, looked up): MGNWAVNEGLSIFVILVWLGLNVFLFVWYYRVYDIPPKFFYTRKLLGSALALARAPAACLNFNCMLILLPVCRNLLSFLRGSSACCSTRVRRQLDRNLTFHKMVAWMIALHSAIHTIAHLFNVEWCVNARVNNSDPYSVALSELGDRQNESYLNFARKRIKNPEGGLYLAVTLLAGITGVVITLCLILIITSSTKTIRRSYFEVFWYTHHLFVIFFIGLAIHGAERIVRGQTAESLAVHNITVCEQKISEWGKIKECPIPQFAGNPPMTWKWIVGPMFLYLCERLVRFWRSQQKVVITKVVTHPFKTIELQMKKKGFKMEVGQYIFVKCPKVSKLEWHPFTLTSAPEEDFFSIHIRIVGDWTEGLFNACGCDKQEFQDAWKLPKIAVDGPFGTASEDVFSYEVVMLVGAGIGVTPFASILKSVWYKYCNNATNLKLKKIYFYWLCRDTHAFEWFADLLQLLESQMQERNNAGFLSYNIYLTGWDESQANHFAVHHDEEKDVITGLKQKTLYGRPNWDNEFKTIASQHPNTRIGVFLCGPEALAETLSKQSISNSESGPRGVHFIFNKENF
Sequence of NADPH oxidase 4 (Homo sapiens) (Q9NPH5 whole entry, looked up): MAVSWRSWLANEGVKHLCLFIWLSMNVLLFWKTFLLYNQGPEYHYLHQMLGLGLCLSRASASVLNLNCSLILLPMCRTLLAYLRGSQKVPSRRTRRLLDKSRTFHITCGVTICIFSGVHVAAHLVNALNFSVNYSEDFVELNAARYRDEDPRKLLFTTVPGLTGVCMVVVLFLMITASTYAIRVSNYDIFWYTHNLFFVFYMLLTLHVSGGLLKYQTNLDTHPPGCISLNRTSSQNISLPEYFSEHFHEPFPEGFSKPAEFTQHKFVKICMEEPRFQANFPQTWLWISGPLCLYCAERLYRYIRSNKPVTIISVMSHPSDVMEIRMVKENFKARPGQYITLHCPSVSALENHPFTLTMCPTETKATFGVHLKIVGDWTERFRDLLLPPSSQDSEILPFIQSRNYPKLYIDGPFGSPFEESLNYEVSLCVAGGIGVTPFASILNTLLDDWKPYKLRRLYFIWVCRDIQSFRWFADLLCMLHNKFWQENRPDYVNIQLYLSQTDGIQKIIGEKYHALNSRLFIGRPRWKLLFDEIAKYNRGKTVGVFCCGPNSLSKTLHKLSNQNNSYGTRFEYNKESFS
Sequence of NADPH oxidase 5 (Homo sapiens) (Q96PH1 whole entry, looked up): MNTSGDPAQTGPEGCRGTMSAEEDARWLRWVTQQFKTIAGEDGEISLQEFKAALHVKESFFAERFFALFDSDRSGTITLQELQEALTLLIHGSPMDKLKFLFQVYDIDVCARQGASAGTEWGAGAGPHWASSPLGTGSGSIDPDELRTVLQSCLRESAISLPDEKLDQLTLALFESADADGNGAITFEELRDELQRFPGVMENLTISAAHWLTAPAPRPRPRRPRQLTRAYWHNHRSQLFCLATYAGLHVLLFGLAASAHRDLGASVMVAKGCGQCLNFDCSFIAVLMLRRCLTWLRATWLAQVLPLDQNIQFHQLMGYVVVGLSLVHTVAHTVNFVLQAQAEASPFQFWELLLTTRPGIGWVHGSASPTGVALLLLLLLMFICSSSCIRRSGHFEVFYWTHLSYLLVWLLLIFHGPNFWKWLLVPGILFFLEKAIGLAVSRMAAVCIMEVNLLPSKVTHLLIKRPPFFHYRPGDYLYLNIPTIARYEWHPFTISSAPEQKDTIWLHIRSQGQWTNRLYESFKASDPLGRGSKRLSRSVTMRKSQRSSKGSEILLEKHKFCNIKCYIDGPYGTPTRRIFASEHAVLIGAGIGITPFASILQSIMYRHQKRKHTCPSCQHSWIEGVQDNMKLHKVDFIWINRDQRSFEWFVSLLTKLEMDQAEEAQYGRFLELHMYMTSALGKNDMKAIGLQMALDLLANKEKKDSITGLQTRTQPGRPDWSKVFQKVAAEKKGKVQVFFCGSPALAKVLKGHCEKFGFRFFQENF

Structure (SMILES) | z-score [1] | composite z-score [2] | z-score [3] | z-score [4] | z-score [5] | z-score [6] | z-score [7] | z-score [8] | z-score [9] | z-score [10] | z-score [11] | z-score [12] | z-score [13] | z-score [14] | z-score [15] | z-score [16] | z-score [17] | z-score [18] | z-score [19] | z-score [20]
CC(C)C[C@@H]1NC(=O)[C@@H]2C[C@H](C(=O)NCCCCCCN)[C@H](c3cccc(OCCO)c3)N2C1=O | 0.831 (inactive) | 0.393 | 3.69 (inactive) | 0.73 (inactive) | 3.36 (inactive) | 0.227 (inactive) | -0.256 | 2.24 (inactive) | 1.36 (inactive) | 1.99 | -0.038 | 0.971 | -0.822 | 0.206 | -0.703 | -0.39 | 0.433 (inactive) | -0.84 | 0.519 | -0.862 (inactive)
C=C(COC)/C(=C/C[C@H](OC(=O)c1ccncc1)c1ccc(CO)o1)c1cnc2ccccc2c1 | -0.504 (inactive) | 0.213 | 6.19 (inactive) | 0.807 (inactive) | 1.35 (inactive) | 0.307 (inactive) | -0.959 | 1.13 (inactive) | -0.163 (inactive) | -0.377 | 0.349 | -0.474 | -0.439 | -1.41 | -0.366 | -1.06 | -0.582 (inactive) | 0.178 | -0.592 | -0.319 (inactive)
CC#CCO[Si](C#Cc1ccccc1)(C(C)C)C(C)C | -0.112 (inactive) | -0.193 | 0.175 (inactive) | -0.286 (inactive) | -0.975 (inactive) | -0.4 (inactive) | -1.16 | -2.19 (inactive) | -0.176 (inactive) | -0.624 | -0.511 | -0.458 | -0.175 | -0.806 | -1.83 | -1.51 | -0.628 (inactive) | -0.845 | -1.3 | -0.537 (inactive)
COC(=O)[C@@]1(Cc2ccccc2)[C@H]2c3cc(C(=O)N4CCCC4)n(CCc4ccccn4)c3C[C@H]2CN1C(=O)c1ccccc1 | -1.5 (inactive) | 0.928 | 1.93 (inactive) | 0.0978 (inactive) | 1.54 (inactive) | 0.569 (inactive) | -0.266 | 0.267 (inactive) | 0.311 (inactive) | -3.01 | -1.16 | 1.13 | -0.503 | -1.59 | -1.32 | 0.571 | 0.533 (inactive) | -0.272 | -0.618 | 0.523 (inactive)
COc1cc(NN2C(C(O)c3ccc(N(C)C)cc3)C=CC3C(=O)N(c4ccccc4)C(=O)C32)cc(OC)c1OC (stereo not given) | -2.71 (inactive) | 0.315 | 1.76 (inactive) | -0.891 (inactive) | 0.742 (inactive) | -0.765 (inactive) | 1.15 | -2.65 (inactive) | -4.37 (inactive) | -4.75 | -0.0098 | 0.808 | 0.181 | -0.0191 | -0.889 | -0.112 | -0.783 (inactive) | 0.134 | -0.0117 | -0.815 (inactive)
CCCC=C(CCC)[C@@H](NS(=O)(=O)CC12CCC(CC1=O)C2(C)C)c1ccc(C(=O)OC)cc1 (stereo not given in full) | -0.645 (inactive) | 0.0345 | -0.777 (inactive) | -0.825 (inactive) | -0.399 (inactive) | -1.81 (inactive) | 0.922 | 0.219 (inactive) | 0.669 (inactive) | 2.48 | -0.672 | -0.316 | -0.915 | 0.295 | -1.06 | -2 | 0.273 (inactive) | 0.7 | -1.46 | 0.252 (inactive)
O=C(NCc1ccc(F)cc1)[C@H]1C[C@H]2C(=O)NCC(=O)N2[C@H]1c1ccc(O)cc1 | 0.357 (inactive) | 0.239 | 1.11 (inactive) | 0.285 (inactive) | -2.04 (inactive) | 0.4 (inactive) | -0.337 | 0.992 (inactive) | 0.558 (inactive) | 0.693 | 0.139 | -0.218 | -0.457 | -1.49 | 0.461 | 0.679 | -0.276 (inactive) | 0.683 | 0.318 | 0.54 (inactive)
CCOC(=O)C[C@H]1[C@H](OC(=O)c2ccc(C(=O)c3ccccc3)cc2)[C@@H](NC(=O)C2CCCCC2)c2cc(OCCCO)ccc2N1C(=O)c1ccc2ccccc2n1 | 1.94 (inactive) | 0.596 | 3.11 (inactive) | 0.347 (inactive) | -0.238 (inactive) | 0.0872 (inactive) | 0.0955 | -1.62 (inactive) | 0.402 (inactive) | 0.124 | 0.123 | 0.347 | 2.23 | -0.436 | 1.31 | 1.9 | 1.45 (inactive) | 0.592 | -0.543 | -0.0397 (inactive)
CCCCC[C@H]1OC[C@@]23C=C(Br)[C@@H](CC12)[C@@]1(CO1)C3=O (stereo not given in full) | -1.12 (inactive) | -0.294 | 1.66 (inactive) | 0.533 (inactive) | 0.487 (inactive) | 0.184 (inactive) | -0.446 | -0.459 (inactive) | 0.438 (inactive) | 0.134 | 0.433 | -0.0037 | -0.424 | -2.8 | -1.5 | -1.76 | -0.498 (inactive) | -0.314 | -0.824 | -0.612 (inactive)
